In PubChem BioAssay AID1159580 (chemical genetic matrix, 2015):
Screen size: about 5,500 compounds; about 2,000 (36%) were called active. Inconclusive results (about 18%) are left out. Cut-off read from the data, not from the text of the source: active = normalized growth mostly below about 0.91 (no sharp cut-off); inconclusive = no clear call, values can overlap the other calls; inactive = mostly above about 0.92. Some of the results follow.

Experiment: chemical genetic growth profiling, strain panel (AID 1159580);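 note: tested at 20 µM; growth read once vehicle control cultures reached saturation at 30 °C; 1 = growth at the plate median or of vehicle wells; lower values mean less growth of the strain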
Conditions: growth OD

Measured: normalized growth

CC(=O)Oc1ccccc1C(=O)Oc1ccccc1C(=O)O
inactive: S. cerevisiae deletion strains, locus YJR075W, strain HOC1, stronger effect = lower value 1.02 | S. cerevisiae deletion strains, locus YKL009W, strain mrt4, stronger effect = lower value 0.981 | S. cerevisiae deletion strains, locus YKL068W, stronger effect = lower value 0.985 | S. cerevisiae deletion strains, locus YKL085W, strain MDH1 (second series), stronger effect = lower value 0.998 | S. cerevisiae deletion strains, locus YKL085W, strain MDH1, stronger effect = lower value 0.998 | S. cerevisiae deletion strains, locus YKL160W, strain elf1, stronger effect = lower value 0.999 | S. cerevisiae deletion strains, locus YKL190W, strain CNB1, stronger effect = lower value 1 | S. cerevisiae deletion strains, locus YKR001C, strain vps1, stronger effect = lower value 0.979 | S. cerevisiae deletion strains, locus YKR026C, strain gcn3, stronger effect = lower value 1.01 | S. cerevisiae deletion strains, locus YKR091W, strain srl3, stronger effect = lower value 1 | S. cerevisiae deletion strains, locus YLL001W, strain dnm1, stronger effect = lower value 1 | S. cerevisiae deletion strains, locus YLL026W, stronger effect = lower value 1.01 | S. cerevisiae deletion strains, locus YLL041C, strain sdh2, stronger effect = lower value 1 | S. cerevisiae deletion strains, locus YLR027C, strain aat2, stronger effect = lower value 1.01 | S. cerevisiae deletion strains, locus YLR039C, strain RIC1, stronger effect = lower value 0.983 | S. cerevisiae deletion strains, locus YLR058C, strain SHM2, stronger effect = lower value 0.995 | S. cerevisiae deletion strains, locus YLR102C, strain apc9, stronger effect = lower value 0.976 | S. cerevisiae deletion strains, locus YLR113W, strain HOG1, stronger effect = lower value 0.977 | S. cerevisiae deletion strains, locus YLR221C, strain rsa3, stronger effect = lower value 0.998 | S. cerevisiae deletion strains, locus YLR258W, strain gsy2, stronger effect = lower value 0.994 | S. cerevisiae deletion strains, locus YLR262C, strain YPT6 (second series), stronger effect = lower value 1 | S. cerevisiae deletion strains, locus YLR262C, strain YPT6, stronger effect = lower value 0.969 | S. cerevisiae deletion strains, locus YLR268W, strain sec22, stronger effect = lower value 1 | S. cerevisiae deletion strains, locus YLR320W, strain mms22, stronger effect = lower value 0.998 | S. cerevisiae deletion strains, locus YLR330W, strain CHS5, stronger effect = lower value 0.992 | S. cerevisiae deletion strains, locus YLR342W, strain FKS1 (second series), stronger effect = lower value 0.99 | S. cerevisiae deletion strains, locus YLR342W, strain FKS1, stronger effect = lower value 1 | S. cerevisiae deletion strains, locus YLR357W, strain rsc2, stronger effect = lower value 1.01 | S. cerevisiae deletion strains, locus YLR370C, strain arc18, stronger effect = lower value 1 | S. cerevisiae deletion strains, locus YLR371W, strain rom2, stronger effect = lower value 0.975 | S. cerevisiae deletion strains, locus YLR384C, strain iki3, stronger effect = lower value 0.995 | S. cerevisiae deletion strains, locus YLR418C, strain cdc73, stronger effect = lower value 0.997 | S. cerevisiae deletion strains, locus YML016C, strain PPZ1, stronger effect = lower value 0.996 | S. cerevisiae deletion strains, locus YML032C, strain rad52, stronger effect = lower value 0.983 | S. cerevisiae deletion strains, locus YML120C, strain ndi1, stronger effect = lower value 1.01 | S. cerevisiae deletion strains, locus YML124C, strain tub3, stronger effect = lower value 0.992 | S. cerevisiae deletion strains, locus YMR058W, strain fet3, stronger effect = lower value 1.01 | S. cerevisiae deletion strains, locus YMR078C, strain ctf18, stronger effect = lower value 0.984 | S. cerevisiae deletion strains, locus YMR125W, strain sto1, stronger effect = lower value 0.986 | S. cerevisiae deletion strains, locus YMR129W, stronger effect = lower value 0.997 | S. cerevisiae deletion strains, locus YMR205C, strain PFK2, stronger effect = lower value 0.998 | S. cerevisiae deletion strains, locus YMR223W, strain ubp8, stronger effect = lower value 0.969 | S. cerevisiae deletion strains, locus YMR231W, strain pep5, stronger effect = lower value 0.996 | S. cerevisiae deletion strains, locus YMR263W, strain SAP30, stronger effect = lower value 1.01 | S. cerevisiae deletion strains, locus YMR307W, strain GAS1, stronger effect = lower value 0.995 | S. cerevisiae deletion strains, locus YNL067W, strain RPL9B, stronger effect = lower value 1.01 | S. cerevisiae deletion strains, locus YNL071W, strain lat1, stronger effect = lower value 1.01 | S. cerevisiae deletion strains, locus YNL128W, strain TEP1, stronger effect = lower value 1 | S. cerevisiae deletion strains, locus YNL153C, strain GIM3, stronger effect = lower value 1.01 | S. cerevisiae deletion strains, locus YNL183C, strain NPR1, stronger effect = lower value 0.921 | S. cerevisiae deletion strains, locus YNL209W, strain ssb2, stronger effect = lower value 1.01 | S. cerevisiae deletion strains, locus YNL233W, strain BNI4, stronger effect = lower value 0.999 | S. cerevisiae deletion strains, locus YNL248C, strain rpa49, stronger effect = lower value 0.925 | S. cerevisiae deletion strains, locus YNL250W, strain rad50, stronger effect = lower value 0.974 | S. cerevisiae deletion strains, locus YNL271C, strain bni1, stronger effect = lower value 0.971 | S. cerevisiae deletion strains, locus YNL298W, strain CLA4, stronger effect = lower value 0.979 | S. cerevisiae deletion strains, locus YNL307C, strain MCK1, stronger effect = lower value 0.983 | S. cerevisiae deletion strains, locus YNL322C, strain KRE1 (second series), stronger effect = lower value 0.998 | S. cerevisiae deletion strains, locus YNL322C, strain KRE1, stronger effect = lower value 1 | S. cerevisiae deletion strains, locus YNR049C, strain mso1, stronger effect = lower value 1.01 | S. cerevisiae deletion strains, locus YNR052C, strain pop2, stronger effect = lower value 0.975 | S. cerevisiae deletion strains, locus YOL006C, strain TOP1, stronger effect = lower value 1 | S. cerevisiae deletion strains, locus YOL012C, strain htz1 0.794 | S. cerevisiae deletion strains, locus YOL147C, strain pex11, stronger effect = lower value 0.991 | S. cerevisiae deletion strains, locus YOR001W, strain rrp6, stronger effect = lower value 0.972 | S. cerevisiae deletion strains, locus YOR061W, strain CKA2, stronger effect = lower value 0.995 | S. cerevisiae deletion strains, locus YOR069W, strain VPS5, stronger effect = lower value 0.992 | S. cerevisiae deletion strains, locus YOR070C, strain gyp1, stronger effect = lower value 1.02 | S. cerevisiae deletion strains, locus YOR080W, strain dia2, stronger effect = lower value 1 | S. cerevisiae deletion strains, locus YOR083W, strain WHI5, stronger effect = lower value 1.01 | S. cerevisiae deletion strains, locus YOR106W, strain vam3, stronger effect = lower value 1.01 | S. cerevisiae deletion strains, locus YOR136W, strain idh2, stronger effect = lower value 0.978 | S. cerevisiae deletion strains, locus YOR144C, strain elg1, stronger effect = lower value 0.991 | S. cerevisiae deletion strains, locus YOR184W, strain ser1, stronger effect = lower value 0.971 | S. cerevisiae deletion strains, locus YOR231W, strain MKK1, stronger effect = lower value 0.992 | S. cerevisiae deletion strains, locus YOR265W, strain rbl2, stronger effect = lower value 1.03 | S. cerevisiae deletion strains, locus YOR270C, strain vph1, stronger effect = lower value 1.01 | S. cerevisiae deletion strains, locus YOR290C, strain snf2, stronger effect = lower value 0.974 | S. cerevisiae deletion strains, locus YOR316C, strain cot1, stronger effect = lower value 0.978 | S. cerevisiae deletion strains, locus YPL051W, strain arl3, stronger effect = lower value 1.03 | S. cerevisiae deletion strains, locus YPL055C, strain LGE1, stronger effect = lower value 1.02 | S. cerevisiae deletion strains, locus YPL078C, strain atp4, stronger effect = lower value 0.998 | S. cerevisiae deletion strains, locus YPL106C, strain sse1, stronger effect = lower value 0.993 | S. cerevisiae deletion strains, locus YPL240C, strain hsp82, stronger effect = lower value 1.01 | S. cerevisiae deletion strains, locus YPL241C, strain CIN2, stronger effect = lower value 0.965 | S. cerevisiae deletion strains, locus YPL256C, strain CLN2, stronger effect = lower value 0.992 | S. cerevisiae deletion strains, locus YPR119W, strain clb2, stronger effect = lower value 0.991 | S. cerevisiae deletion strains, locus YPR141C, strain kar3, stronger effect = lower value 0.975 | S. cerevisiae deletion strains, locus YPR163C, strain tif3, stronger effect = lower value 0.987 | S. cerevisiae deletion strains, locus YPR167C, strain met16, stronger effect = lower value 0.988 | S. cerevisiae deletion strains, strain wtn01, stronger effect = lower value 0.998 | S. cerevisiae strains, strain wild type, stronger effect = lower value 0.998
